Screen size: about 3,400 compounds; about 160 (4.7%) were called active.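 How the source made its calls: active means fitted curve reaches 30% activation at a concentration no higher than the top valid tested dose, luminescence rising; inconclusive means no clear call, values can overlap the other calls; inactive means signal moving opposite to the expected increase, plus the rest.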 The list is a sample of the results. Entries with a potency or affinity are not part of this list.
test: Wnt/beta-catenin signaling activators, dose response, cell-based, iPS-derived NPC, luciferase, Wnt3a, cherry-pick (AID 1053144); settings: NPC TCF/LEF luciferase reporter, Wnt3a EC25, 24 h; series mostly up to 26 µM;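 further: Wnt3a stimulus is conditioned medium from Wnt3a-transfected mouse L cells at 5% in well; 0% = neutral control wells and 100% = CHIR-99021 positive control wells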

activation, inactive:
Fc1ccc(-c2nc3ccccc3[nH]2)cc1, CC(C)CSc1nnc2c(n1)[nH]c1ccccc12, O=C(/C=C(\Nc1ccccc1)c1ccccc1)c1ccccc1, Cc1ccc(SCc2cn3cc(Cl)ccc3n2)cc1, c1ccc2oc(SCc3cn4ccsc4n3)nc2c1, O=C(CNC(=O)c1ccccc1F)c1ccccc1, O=C(CCN1CCN(c2ccccc2)CC1)Nc1ccc(OCc2ccccc2)cc1, Cc1ccnc(NC(=O)c2ccc(S(=O)(=O)N3CCC(C)CC3)cc2)c1, CSc1ccc(/C=N/NC(=O)c2cc(O)cc(O)c2)cc1, O=C(/C=C/c1ccc(OC2CSC2)cc1)c1ccccc1, N=c1c2c(ncn1CCCO)Oc1c(ccc3ccccc13)C2c1ccccc1 (configuration not stated), COc1ccc(O)c(/C=N/N2CCCCC2)c1, COc1ccccc1CCc1nnc(CCC(=O)N(C)Cc2cccc3cnccc23)o1, Cc1nn(-c2ccccc2)c(C)c1/C=N/Nc1nc2ccccc2[nH]1, C(=N\Nc1nc2ccccc2[nH]1)/c1ccc2c(c1)OCCO2, Clc1nc2ccccc2cc1/C=N/Nc1nc2ccccc2[nH]1, Cc1ccsc1/C=N/Nc1nc2ccccc2[nH]1, C(=N\Nc1nc2ccccc2[nH]1)/c1cccs1, CC(/C=N/Nc1nc2ccccc2[nH]1)=C\c1ccccc1, C=CCn1cc(/C=N/Nc2nc3ccccc3[nH]2)c2ccccc21 6.37% [at 6 µM], C(=N\Nc1nc2ccccc2[nH]1)/c1cccc2cccnc12, O=C(NCCc1ccccc1F)C(=O)Nc1nccs1, CSc1ccccc1OCc1cc(C(=O)N2CCCC(C)C2)no1 (configuration not stated), CCCC(=O)c1ccc(N2CCC(C)CC2)c(F)c1, COc1ccc(C(=O)Nc2nnc(SCC(=O)Nc3ccc(NC(C)=O)cc3)s2)c(OC)c1, Cc1ccc(NC(=O)c2ccc(F)cc2)nc1, CCOC(=O)c1cnc2c(-c3ccccc3)cnn2c1N, Cn1c(SCc2ccc(F)cc2)nnc1-c1ccccn1, COC(=O)c1c(-c2ccc(SC)cc2)sc2ccc(OC)cc12, O=C(O)c1cc(N/N=C/c2ccc(N3CCOCC3)cc2)ccc1Cl, Cc1cnc(NC(=O)c2ccccn2)s1, Cc1ccc(NC(=O)c2ccccn2)c(Br)c1, COc1ccc(NC(=O)Nc2ccc3oc(C)nc3c2)cc1, Fc1ccccc1-c1cc2ncccc2cn1, COc1cccc(C(=O)COC(=O)c2cccs2)c1, COc1ccc(C(=O)COC(=O)c2cccs2)cc1, CCn1c(COc2ccc(OC)cc2)nc2ccccc21, COc1ccccc1OCc1cc(C(=O)N2CCN(C)C(c3ccccc3)C2)no1 (configuration not stated), COc1cc(Cl)ccc1OCc1cc(C(=O)N(C)CC2CCCCO2)no1 (configuration not stated), Nc1nc(Nc2ccccc2)nc2ccccc12, Cc1ccccc1Nc1nc(N)c2ccccc2n1, CCOC(=O)c1oc2nc3c(cc2c1N)CCCC3, O=C(CSc1nnc(C2CC2)n1C1CC1)c1ccc(Br)s1, Cc1ccccc1-c1cc(-c2ccccc2O)n[nH]1, Oc1ccccc1-c1cc(-c2ccc(F)cc2)n[nH]1, COC(=O)c1cc(C)nc(Nc2nc(C(N)Cc3ccc(Cl)cc3)cs2)n1 (configuration not stated), CCOc1ccc(NC(=O)c2csc3c2CCCC3)cc1, Cc1ccc(NC(=O)c2csc3c2CCCC3)cc1, CCOc1ccc(NC(=O)c2ccc3c(c2)N(C)CCS3)cc1, O=C(CSc1ccsc1[N+](=O)[O-])NCc1ccco1, CC(C)Nc1ncnc2c1cnn2-c1ccccc1, COc1ccccc1Nc1ncnc2c1cnn2-c1cccc(C)c1, Cc1ccc(OCC(=O)Nc2ccccc2F)cc1C, c1ccc2c(c1)oc1c(NCC3CCCO3)ncnc12 (configuration not stated), c1ccc(CNc2ncnc3c2oc2ccccc23)nc1, CCOC(=O)N/N=C\c1ccccc1OC/C=C/c1ccccc1, O=C(/C=C/Nc1cccc(O)c1)c1ccccc1, COc1ccc(C(=O)Nc2ccccc2C(=O)NCc2ccco2)cc1OC, O=C(Nc1cccc([N+](=O)[O-])c1)c1ccc2c(c1)OCCO2, CC(=O)Nc1cccc(NC(=O)c2ccc(C)c([N+](=O)[O-])c2)c1, COc1ccc(-c2ccc(NC(=O)c3ccc(Br)o3)cc2)nn1, Cc1ccc(/C(=N/Nc2ncnc3ccccc23)C(=O)O)cc1, Cc1cccc(Nc2ncnc3ccccc23)c1, Cc1ccc(C(=O)Nc2cc3c(oc2=O)CCCC3=O)cc1, Cn1nnc2cc(C(=O)Nc3ccc4ccccc4c3)ccc21, CCOc1ccc(-n2c(COc3ccc(C)cc3)nnc2SCC(N)=O)cc1, CCOc1ccc(C2C=C(c3ccccc3)Nc3nnnn32)cc1 (configuration not stated), COc1ccc(C(=Cc2ccccc2[N+](=O)[O-])C(=O)O)cc1, O=C(Nc1ccc(NC(=O)C2CC2)cn1)c1ccccc1Cl, O=C(Nc1ccc(NC(=O)c2cccs2)cn1)c1ccccc1, COc1cc(NC(=O)c2cccs2)ccc1NC(=O)c1ccco1, O=C(NCC1CCCO1)c1cc(-c2ccc(Cl)cc2Cl)on1 (configuration not stated), O=C(Nc1ccc(F)cc1)c1cc(-c2ccccc2)no1, Cc1cc([N+](=O)[O-])ccc1NC(=O)/C=C/c1cccs1, COc1ccc2[nH]c3c(NCCCOC(C)C)ncnc3c2c1, O=C(CNc1ccc2ccccc2c1)N/N=C/c1ccc(OC(=O)/C=C/c2ccco2)cc1, CCN(C(=O)C=Cc1ccco1)c1ccccc1, Cc1ccccc1Cn1nnc(-c2cccc(C(=O)O)c2)n1, COc1ccc(S(=O)(=O)n2ccc(-c3cnc(-c4ccccc4)s3)n2)cc1, Cc1cccc(Nc2nc(-c3ccc(F)c(C)c3)cs2)n1, CC1CCCCN1C(=O)c1cc(-c2ccc3c(c2)OCO3)on1 (configuration not stated), Oc1oc(-c2ccc(Br)cc2)nc1/C=N/c1ccccn1, Cc1cccc(N2CC(C(=O)NC3CCCCCC3)CC2=O)c1C (configuration not stated), CCC(=O)Nc1nc2cc(OC)ccc2s1, COCC(=O)Nc1nc2ccc(C)cc2s1, CCCC(=O)Nc1nc2ccc(OCC)cc2s1, COc1ccc2sc(NC(C)=O)nc2c1, Cc1ccc(-c2cn3c(=O)cc(C)[nH]c3n2)cc1, CCN(CC)S(=O)(=O)c1ccc(NS(=O)(=O)c2cccc(C)c2)cc1, Cc1ccc(/C=N/Nc2ncnc3nc[nH]c23)cc1, Cc1cccc(N2CCN(C(=O)CCCOc3ccccc3)CC2)c1C, CCN1C(=O)CCN(C2CCCC2)c2nc(Nc3ccc(C(=O)NC4CCN(C)CC4)cc3OC)ncc21, CC(=O)Nc1ccc(C(=O)COC(=O)C2CC2C)c(F)c1 (configuration not stated), Fc1ccc(-c2ccc3c(n2)CCCN3Cc2ccccn2)cc1, O=C(NC(=O)c1ccccc1)Nc1ccccc1O, O=C(Nc1ccccc1N1CCN(c2ccccc2)CC1)c1ccccc1, Oc1[nH]c2ccccc2c1C=Nc1ccc2c(c1)OCO2, COc1ccccc1C(=O)N(C)c1nnc(-c2ccccc2)s1, CCOc1cccc(C(=O)Nc2ccc3c(c2)OCCO3)c1, c1ccc2oc(-c3ccn[nH]3)cc2c1, CCNc1nc(-c2cc3ccccc3o2)cs1, Oc1ccc(Cl)cc1CNc1nccs1, CN(C)c1ccc(/C=N/NC(=O)c2ccn(C)n2)cc1, O=C(NCCc1cccs1)C1CC(c2ccccc2[N+](=O)[O-])=NO1 (configuration not stated), Clc1ccccc1CSc1nc2ccncc2[nH]1, c1ccc(-c2ccc(-c3ccccn3)s2)nc1, CC(=O)Nc1ccc2nc(-c3ccccn3)[nH]c2c1, NC(=O)c1ccccc1OCc1nc2ccccc2s1, Cc1ccc(NC(=O)c2cc3c(s2)CCCC3)cc1, COc1ccc(-c2cc(-c3ccc(OC)cc3)[nH]n2)cc1, COc1ccc2cc(-c3ccccc3)ncc2c1, Cc1ccc(C)c(NC(=O)c2cc3ccccn3n2)c1, O=C(Nc1ccc(Br)cc1)c1cc2ccccn2n1, Clc1ccc(-n2nnc(-c3cccnc3)n2)cc1Cl, O=C(Nc1ccc(F)cc1F)c1csc(-c2cccs2)n1, Cc1nc([N+](=O)[O-])cn1CC(O)c1ccc(Cl)cc1 (configuration not stated), Nc1c(C(=O)c2ccccc2)oc2ccc(Br)cc12, COc1ccc(C(=O)c2oc3ccc(OC)cc3c2N)cc1, COc1ccc(C(=O)Nc2ccc3c(c2)nc2n3CCSC2)cc1, Cc1ccc2cc(C#N)c(SCC(=O)N3CCCC3)nc2c1, NC(=O)C(=O)N/N=C1\CCc2ccccc21, O=C(CC(=O)c1ccccc1)Nc1ccccc1, CC(=O)Nc1cccc(NC(=O)CCCC(=O)O)c1, CC(C)c1ccc(Nc2nnc(SCC(=O)NCC3CCCO3)s2)cc1 (configuration not stated), CCCc1cc(C(=O)Nc2cccc(Cl)c2)no1, CCCc1cc(C(=O)Nc2cccnc2)no1, O=C(Nc1ccc(N2CCCCC2)cc1)c1cncc(Br)c1

Source: PubChem BioAssay AID1053144 (Broad Institute, 2014)
